# Source: PubChem BioAssay (EPA / NIEHS)
# The source made the active and inactive calls. How the source made its calls: active means hit-call score of the fitted dose curve at least 0.9, where 1 is the maximum; inactive means score below 0.9.
# Key:
# [1] = read-out: Interferon-gamma inducible Protein 10 (IP10), CXCL10 (gene 3627); experiment: BSK_hDFCGF_IP10: BioMAP Diversity Plus: hDFCGF Assay for Interferon-gamma inducible Protein 10 (IP10) Biomarker Activity (AID 2283053); conditions: primary human foreskin fibroblasts; actives raise or lower the signal
# How it was run: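 Cells: human dermal foreskin fibroblasts. Exposure: 24 h post-dosing. Detection: IP-10 ELISA, with values expressed against DMSO controls and fitted in both directions.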
# [2] = read-out: Urokinase-type plasminogen activator receptor (uPAR), PLAUR (gene 5329); experiment: BSK_CASM3C_uPAR: BioMAP Diversity Plus: CASM3C Assay for Urokinase-type plasminogen activator receptor (uPAR) Biomarker Activity (AID 2283054); conditions: primary human coronary artery smooth muscle cells; actives raise or lower the signal;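 further: cell-surface uPAR protein level quantified by ELISA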
# [3] = read-out: Vascular cell adhesion molecule 1 (VCAM1), VCAM1 (gene 7412); experiment: BSK_CASM3C_VCAM1: BioMAP Diversity Plus: CASM3C Assay for Vascular cell adhesion molecule 1 (VCAM1) Biomarker Activity (AID 2283055); conditions: primary human coronary artery smooth muscle cells; actives raise or lower the signal;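 further: VCAM-1 protein level quantified by ELISA on the cells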
# [4] = read-out: Collagen III, COL3A1 (gene 1281); experiment: BSK_hDFCGF_CollagenIII: BioMAP Diversity Plus: hDFCGF Assay for Collagen III Biomarker Activity (AID 2283056); conditions: primary human foreskin fibroblasts; actives raise or lower the signal
# How it was run: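 ELISA read-out of collagen III from human skin fibroblast cultures sampled 24 h post-dosing. Values were derived by bidirectional fitting relative to the DMSO vehicle control.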
# [5] = read-out: Epidermal growth factor receptor (EGFR), EGFR (gene 1956); experiment: BSK_hDFCGF_EGFR: BioMAP Diversity Plus: hDFCGF Assay for Epidermal growth factor receptor (EGFR) Biomarker Activity (AID 2283057); conditions: primary human foreskin fibroblasts; actives raise or lower the signal
# How it was run: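 Dosing human primary skin fibroblasts, then measuring surface EGFR by ELISA at 24 h, gives the endpoint; gains and losses relative to DMSO were fitted in both directions.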
# [6] = read-out: Interleukin-8 (IL8), CXCL8 (gene 3576); experiment: BSK_hDFCGF_IL8: BioMAP Diversity Plus: hDFCGF Assay for Interleukin-8 (IL8) Biomarker Activity (AID 2283058); conditions: primary human foreskin fibroblasts; actives raise or lower the signal
# How it was run: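 Cells used are human skin primary fibroblasts. Chemical is added, cultures run 24 h, then IL-8 is quantified by ELISA, and gain or loss versus DMSO control is fitted in both directions.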
# [7] = BSK_hDFCGF_Proliferation: Cell Proliferation Assessment in the BioMAP Diversity Plus: hDFCGF Assay (AID 2283059); conditions: primary human foreskin fibroblasts;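 further: curves fitted for both rise and fall of signal versus DMSO baseline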
# How it was run: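 This proliferation readout used SRB total-protein staining of human foreskin fibroblasts […], normalized to DMSO with bidirectional curve fitting.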
# [8] = read-out: Macrophage colony-stimulating factor (MCSF), CSF1 (gene 1435); experiment: BSK_hDFCGF_MCSF: BioMAP Diversity Plus: hDFCGF Assay for Macrophage colony-stimulating factor (MCSF) Biomarker Activity (AID 2283060); conditions: primary human foreskin fibroblasts; actives raise or lower the signal
# How it was run: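 Primary human foreskin fibroblasts dosed with chemical; 24 h later, M-CSF quantified by ELISA; curves fitted in both directions vs DMSO negative control.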
# [9] = BSK_hDFCGF_SRB: Viability Assessment in the BioMAP Diversity Plus: hDFCGF Assay (AID 2283061); conditions: primary human foreskin fibroblasts;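 further: cells exposed to compound for 24 h before the read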
# How it was run: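 Readout is SRB absorbance at 560 nm, reflecting total protein in parallel cultures of human foreskin fibroblasts harvested 24 h after chemical dosing. Activity was fitted bidirectionally relative to DMSO.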
# [10] = read-out: TIMP metallopeptidase inhibitor 1 (TIMP1), TIMP1 (gene 7076); experiment: BSK_hDFCGF_TIMP1: BioMAP Diversity Plus: hDFCGF Assay for TIMP metallopeptidase inhibitor 1 (TIMP1) Biomarker Activity (AID 2283062); conditions: primary human foreskin fibroblasts; actives raise or lower the signal
# How it was run: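 Human skin fibroblasts (primary), hDFCGF system; compound exposure 24 h; TIMP-1 by ELISA; bidirectional fit vs DMSO negative control; overt cytotoxicity by SRB in parallel wells.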
SMILES,outcome [1],outcome [2],outcome [3],outcome [4],outcome [5],outcome [6],outcome [7],outcome [8],outcome [9],outcome [10],AC50 [1],AC50 [2],AC50 [3],AC50 [7],AC50 [9],AC50 [4],AC50 [8],AC50 [10],AC50 [6],AC50 [5]
COc1cccc([C@H](O)C2CCN(CCc3ccc(F)cc3)CC2)c1OC,inactive,inactive,inactive,inactive,inactive,inactive,inactive,inactive,inactive,inactive,–,–,–,–,–,–,–,–,–,–
Cc1cc2c(cc1C(F)(F)F)N(C(=O)Nc1ccc(Oc3cccnc3C)nc1)CC2,–,–,–,inactive,inactive,inactive,–,inactive,–,inactive,18.4 µM (active),25 µM (active),31.1 µM (active),1.94 µM (active),27.6 µM (active),–,–,–,–,–
CC/C(=C(/CC)c1ccc(O)cc1)c1ccc(O)cc1,–,inactive,–,–,inactive,inactive,–,–,–,–,20 µM (active),–,20 µM (active),7.02 µM (active),25.7 µM (active),11.4 µM (active),20 µM (active),33.4 µM (active),–,–
O=CCCCC=O,–,inactive,–,–,inactive,–,–,–,–,–,34.9 µM (active),–,22.4 µM (active),25.3 µM (active),33.4 µM (active),33.6 µM (active),30.6 µM (active),13.9 µM (active),36.9 µM (active),–
O=C(O)Cn1c(=O)n(Cc2ccc(Br)cc2F)c(=O)c2ccc(Cl)cc21,inactive,inactive,inactive,inactive,inactive,inactive,inactive,inactive,inactive,inactive,–,–,–,–,–,–,–,–,–,–
Cc1oc2c(NC(=O)c3c(Cl)cccc3Cl)cccc2c1C(C)(C)O,inactive,inactive,inactive,–,–,inactive,–,inactive,inactive,–,–,–,–,14.1 µM (active),–,20 µM (active),–,12.3 µM (active),–,17.3 µM (active)
CC(C)(C)c1cc(/C=C2\SC(N)=NC2=O)cc(C(C)(C)C)c1O,–,–,–,–,inactive,–,–,–,–,–,25.7 µM (active),31.9 µM (active),31.1 µM (active),7.49 µM (active),20 µM (active),6.83 µM (active),20 µM (active),31 µM (active),20 µM (active),–
COc1cc(C(=O)NC2CCN(C)CC2)ccc1Nc1ncc2c(n1)N(C1CCCC1)CC(F)(F)C(=O)N2C,–,–,–,–,inactive,–,–,–,–,inactive,11.9 µM (active),24.2 µM (active),14.1 µM (active),4.95 µM (active),16 µM (active),19 µM (active),14.9 µM (active),–,23.8 µM (active),–
O=c1ccc2ccccc2o1,inactive,inactive,inactive,inactive,inactive,inactive,–,inactive,inactive,inactive,–,–,–,8.81 µM (active),–,–,–,–,–,–
Cc1ncc(CO)c(CO)c1O,inactive,inactive,inactive,inactive,inactive,inactive,inactive,inactive,inactive,inactive,–,–,–,–,–,–,–,–,–,–
Cc1cccc2ccccc12,inactive,inactive,inactive,inactive,inactive,inactive,inactive,inactive,inactive,inactive,–,–,–,–,–,–,–,–,–,–
Cc1c2ccccc2c(C)c2c1ccc1ccccc12,–,inactive,inactive,–,–,inactive,–,–,inactive,inactive,6.29 µM (active),–,–,7.26 µM (active),–,1.73 µM (active),5.48 µM (active),–,–,5.45 µM (active)
C[C@]12CC[C@@H]3c4ccc(O)cc4CC[C@H]3[C@@H]1CC[C@H]2O,inactive,inactive,–,–,inactive,inactive,inactive,inactive,inactive,inactive,–,–,16 µM (active),–,–,12 µM (active),–,–,–,–
OCCO,inactive,inactive,inactive,inactive,inactive,inactive,–,inactive,inactive,inactive,–,–,–,20.1 µM (active),–,–,–,–,–,–
CCCOC(=O)c1cc(O)c(O)c(O)c1,–,inactive,inactive,inactive,inactive,inactive,–,inactive,inactive,inactive,20 µM (active),–,–,8.01 µM (active),–,–,–,–,–,–
Cc1occc1C(=O)Nc1ccc(C(=O)N2CCC(F)(F)/C(=C\C(=O)N3CCC(N4CCCCC4)CC3)c3ccccc32)cc1,inactive,inactive,inactive,inactive,inactive,inactive,inactive,inactive,inactive,inactive,–,–,–,–,–,–,–,–,–,–
CCCCCCCCOc1ccc(C(=O)c2ccccc2)c(O)c1,inactive,inactive,inactive,inactive,inactive,inactive,–,inactive,inactive,inactive,–,–,–,20 µM (active),–,–,–,–,–,–
CN1C(=O)CC[C@H]1c1cccnc1,inactive,inactive,inactive,inactive,inactive,inactive,inactive,inactive,inactive,inactive,–,–,–,–,–,–,–,–,–,–
CC(C)(O)c1ccc(CNC(=O)c2cccnc2Oc2ccc3nonc3c2)cc1,inactive,inactive,inactive,inactive,inactive,inactive,inactive,inactive,inactive,inactive,–,–,–,–,–,–,–,–,–,–
